Results: the supplement of paper PMC11732987, “Enantioselective OTUD7B fragment discovery through chemoproteomics screening and high-throughput optimisation” (Communications Chemistry, 2025)
Unmarked numbers belong to inactive results.

Key:
Test in all cases: log2 ratio of Biotin-Ahx-Ub-VS probe labelling (fragment/DMSO); higher = less target engagement (more negative = stronger competition), active = hit call of the paper (q ≤ 0.05, log2 ratio ≤ -1)
Conditions in all cases: compound concentration: 200 uM; treatment time: 3 h
[1] = target: T1, ALG13 (UniProt Q9NP73)
T1 sequence (whole entry): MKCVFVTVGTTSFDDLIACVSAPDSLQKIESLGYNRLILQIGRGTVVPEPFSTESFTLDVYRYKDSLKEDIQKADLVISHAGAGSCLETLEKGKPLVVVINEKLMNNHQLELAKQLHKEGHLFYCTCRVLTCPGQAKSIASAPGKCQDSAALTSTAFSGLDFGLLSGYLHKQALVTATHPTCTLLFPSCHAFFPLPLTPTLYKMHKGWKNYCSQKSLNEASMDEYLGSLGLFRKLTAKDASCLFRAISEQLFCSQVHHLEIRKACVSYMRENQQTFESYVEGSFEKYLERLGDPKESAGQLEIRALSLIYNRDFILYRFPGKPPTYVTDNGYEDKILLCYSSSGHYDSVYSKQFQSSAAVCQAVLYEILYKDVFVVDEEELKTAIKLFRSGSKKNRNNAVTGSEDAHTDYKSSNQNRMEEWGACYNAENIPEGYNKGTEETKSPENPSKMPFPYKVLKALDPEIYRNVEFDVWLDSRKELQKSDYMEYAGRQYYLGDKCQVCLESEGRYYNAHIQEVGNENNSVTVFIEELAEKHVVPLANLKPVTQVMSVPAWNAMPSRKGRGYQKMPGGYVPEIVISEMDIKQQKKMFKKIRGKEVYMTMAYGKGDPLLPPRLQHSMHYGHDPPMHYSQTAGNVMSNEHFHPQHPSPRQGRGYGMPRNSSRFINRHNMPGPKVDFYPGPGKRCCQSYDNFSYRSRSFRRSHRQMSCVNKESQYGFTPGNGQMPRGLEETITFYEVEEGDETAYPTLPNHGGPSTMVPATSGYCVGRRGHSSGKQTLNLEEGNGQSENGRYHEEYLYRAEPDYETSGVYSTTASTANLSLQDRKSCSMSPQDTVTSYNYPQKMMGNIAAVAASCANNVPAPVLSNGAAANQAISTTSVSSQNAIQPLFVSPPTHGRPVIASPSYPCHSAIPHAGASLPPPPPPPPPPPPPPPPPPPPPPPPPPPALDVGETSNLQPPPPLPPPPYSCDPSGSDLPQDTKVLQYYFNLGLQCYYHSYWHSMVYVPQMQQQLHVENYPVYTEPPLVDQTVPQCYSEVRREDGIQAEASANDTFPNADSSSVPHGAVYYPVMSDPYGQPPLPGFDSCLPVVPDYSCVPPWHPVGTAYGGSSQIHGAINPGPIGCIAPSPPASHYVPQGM
Outline: (§1)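 Lysate from HEK293T cells, 495 µg per sample in Tris/CHAPS/IGEPAL buffer with protease inhibitors, was treated for 3 h in triplicate with fragment at 200 µM or vehicle. Biotin-Ahx-Ub-VS was next added at 0.5 µM final for 1 h. The labelled DUBs were enriched with NeutrAvidin, digested with LysC and trypsin, and run by diaPASEF LC-MS/MS, with values given as average log2 fragment/vehicle ratios by unpaired t-test on global-median-normalised Spectronaut quantities of proteins with ≥2 unique peptides.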

[2] = target: ATXN3 (UniProt P54252)
Sequence of ATXN3 (P54252 whole entry): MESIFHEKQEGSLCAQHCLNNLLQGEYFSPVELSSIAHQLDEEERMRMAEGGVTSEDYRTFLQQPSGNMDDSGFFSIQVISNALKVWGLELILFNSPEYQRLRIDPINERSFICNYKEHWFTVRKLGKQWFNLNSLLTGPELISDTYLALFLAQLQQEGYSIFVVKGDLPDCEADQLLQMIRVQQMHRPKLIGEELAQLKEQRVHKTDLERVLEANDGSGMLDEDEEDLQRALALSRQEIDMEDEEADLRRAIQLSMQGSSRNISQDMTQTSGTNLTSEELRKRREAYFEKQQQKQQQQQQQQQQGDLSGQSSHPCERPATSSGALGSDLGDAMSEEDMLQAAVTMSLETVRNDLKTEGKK
Outline: as §1

[3] = target: T2, BAP1 (UniProt Q92560)
T2 sequence (whole entry): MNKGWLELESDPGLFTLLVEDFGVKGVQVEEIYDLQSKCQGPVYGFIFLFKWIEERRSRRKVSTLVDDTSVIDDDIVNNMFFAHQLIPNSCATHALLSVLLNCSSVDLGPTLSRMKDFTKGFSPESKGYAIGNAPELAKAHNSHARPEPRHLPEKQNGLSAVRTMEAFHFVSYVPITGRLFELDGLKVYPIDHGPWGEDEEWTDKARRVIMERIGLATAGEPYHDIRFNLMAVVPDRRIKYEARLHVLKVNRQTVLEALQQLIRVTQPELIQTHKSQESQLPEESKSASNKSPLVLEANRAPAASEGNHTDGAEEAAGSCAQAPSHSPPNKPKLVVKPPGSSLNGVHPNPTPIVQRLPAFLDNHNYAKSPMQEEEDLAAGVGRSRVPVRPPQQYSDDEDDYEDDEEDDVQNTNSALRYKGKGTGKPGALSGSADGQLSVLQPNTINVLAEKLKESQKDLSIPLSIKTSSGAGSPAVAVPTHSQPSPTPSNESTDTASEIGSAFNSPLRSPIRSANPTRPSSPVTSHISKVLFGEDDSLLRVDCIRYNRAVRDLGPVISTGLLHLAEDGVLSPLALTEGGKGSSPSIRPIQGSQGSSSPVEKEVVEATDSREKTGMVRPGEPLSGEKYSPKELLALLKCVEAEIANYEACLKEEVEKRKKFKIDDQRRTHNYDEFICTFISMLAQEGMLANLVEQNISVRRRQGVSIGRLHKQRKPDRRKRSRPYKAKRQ
Outline: as §1

[4] = target: EIF3F (UniProt O00303)
Sequence of EIF3F (O00303 whole entry): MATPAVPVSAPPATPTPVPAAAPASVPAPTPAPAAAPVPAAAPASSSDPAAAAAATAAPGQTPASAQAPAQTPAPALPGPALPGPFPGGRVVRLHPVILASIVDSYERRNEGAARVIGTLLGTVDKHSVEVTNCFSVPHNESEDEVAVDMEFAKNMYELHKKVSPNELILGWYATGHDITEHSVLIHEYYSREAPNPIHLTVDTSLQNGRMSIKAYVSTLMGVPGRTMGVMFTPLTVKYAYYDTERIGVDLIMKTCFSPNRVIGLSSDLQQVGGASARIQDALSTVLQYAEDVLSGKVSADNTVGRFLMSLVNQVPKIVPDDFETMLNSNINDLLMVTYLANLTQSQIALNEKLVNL
Outline: as §1

[5] = target: EIF3H (UniProt O15372)
Sequence of EIF3H (O15372 whole entry): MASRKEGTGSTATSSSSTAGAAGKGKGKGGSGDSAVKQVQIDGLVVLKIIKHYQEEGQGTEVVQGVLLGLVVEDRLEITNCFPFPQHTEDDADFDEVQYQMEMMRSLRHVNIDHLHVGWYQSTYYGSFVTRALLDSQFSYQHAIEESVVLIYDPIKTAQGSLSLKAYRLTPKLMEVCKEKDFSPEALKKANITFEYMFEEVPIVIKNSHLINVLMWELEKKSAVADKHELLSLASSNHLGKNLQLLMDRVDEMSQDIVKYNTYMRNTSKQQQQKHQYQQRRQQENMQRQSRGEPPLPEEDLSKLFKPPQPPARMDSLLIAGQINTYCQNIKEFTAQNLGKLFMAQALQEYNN
Outline: as §1

[6] = target: T3, FAM105A (UniProt Q9NUU6)
T3 sequence (whole entry): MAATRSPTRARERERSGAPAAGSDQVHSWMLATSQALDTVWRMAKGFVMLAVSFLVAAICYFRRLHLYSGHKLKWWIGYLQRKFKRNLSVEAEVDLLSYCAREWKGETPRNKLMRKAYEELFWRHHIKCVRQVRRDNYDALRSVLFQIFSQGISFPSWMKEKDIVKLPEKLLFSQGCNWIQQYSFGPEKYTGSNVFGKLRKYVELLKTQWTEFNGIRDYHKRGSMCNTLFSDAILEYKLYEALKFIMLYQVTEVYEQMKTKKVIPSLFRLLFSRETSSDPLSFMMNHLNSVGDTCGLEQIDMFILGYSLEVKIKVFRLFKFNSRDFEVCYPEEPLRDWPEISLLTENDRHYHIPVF
Outline: as §1

[7] = target: OTUB1 (UniProt Q96FW1)
Sequence of OTUB1 (Q96FW1 whole entry): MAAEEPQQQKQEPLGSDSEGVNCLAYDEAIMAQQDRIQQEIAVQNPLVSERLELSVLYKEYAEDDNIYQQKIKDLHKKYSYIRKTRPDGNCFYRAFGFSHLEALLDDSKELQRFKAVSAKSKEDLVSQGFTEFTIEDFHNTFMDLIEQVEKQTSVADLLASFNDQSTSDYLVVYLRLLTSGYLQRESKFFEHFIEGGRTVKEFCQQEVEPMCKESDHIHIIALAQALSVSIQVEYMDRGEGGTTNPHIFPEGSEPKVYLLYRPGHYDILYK
Outline: as §1

[8] = target: T4, OTUD4 (UniProt Q01804)
T4 sequence (whole entry): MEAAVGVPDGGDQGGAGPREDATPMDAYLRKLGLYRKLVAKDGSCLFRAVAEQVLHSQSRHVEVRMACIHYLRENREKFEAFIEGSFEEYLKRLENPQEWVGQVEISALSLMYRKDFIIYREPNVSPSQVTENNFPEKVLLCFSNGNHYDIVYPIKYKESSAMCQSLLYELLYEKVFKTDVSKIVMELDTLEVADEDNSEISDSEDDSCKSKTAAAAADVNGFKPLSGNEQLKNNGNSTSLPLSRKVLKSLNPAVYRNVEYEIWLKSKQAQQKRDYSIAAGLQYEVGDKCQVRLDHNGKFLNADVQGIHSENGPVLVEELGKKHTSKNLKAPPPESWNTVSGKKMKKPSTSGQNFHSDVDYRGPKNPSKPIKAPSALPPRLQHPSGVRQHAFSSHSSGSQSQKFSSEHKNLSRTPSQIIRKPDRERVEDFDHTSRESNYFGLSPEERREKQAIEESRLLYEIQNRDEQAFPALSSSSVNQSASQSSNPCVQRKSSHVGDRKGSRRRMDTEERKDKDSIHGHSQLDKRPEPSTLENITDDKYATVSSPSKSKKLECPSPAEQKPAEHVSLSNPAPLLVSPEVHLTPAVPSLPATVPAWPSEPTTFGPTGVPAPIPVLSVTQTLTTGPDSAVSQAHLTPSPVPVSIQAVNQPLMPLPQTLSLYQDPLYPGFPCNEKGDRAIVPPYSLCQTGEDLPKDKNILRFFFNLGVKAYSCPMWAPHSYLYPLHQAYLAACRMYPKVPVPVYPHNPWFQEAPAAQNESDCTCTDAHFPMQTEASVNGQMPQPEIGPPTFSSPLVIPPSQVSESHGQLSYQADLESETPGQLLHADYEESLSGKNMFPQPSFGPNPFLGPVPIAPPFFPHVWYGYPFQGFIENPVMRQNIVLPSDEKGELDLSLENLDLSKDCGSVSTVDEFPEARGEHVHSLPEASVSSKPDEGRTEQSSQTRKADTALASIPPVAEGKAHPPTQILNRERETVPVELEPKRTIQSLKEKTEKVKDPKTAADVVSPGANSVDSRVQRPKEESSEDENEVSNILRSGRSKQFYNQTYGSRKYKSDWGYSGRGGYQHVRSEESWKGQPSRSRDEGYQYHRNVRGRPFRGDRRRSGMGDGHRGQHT
Outline: as §1

[9] = target: T5, OTUD5 (UniProt Q96G74)
T5 sequence (whole entry): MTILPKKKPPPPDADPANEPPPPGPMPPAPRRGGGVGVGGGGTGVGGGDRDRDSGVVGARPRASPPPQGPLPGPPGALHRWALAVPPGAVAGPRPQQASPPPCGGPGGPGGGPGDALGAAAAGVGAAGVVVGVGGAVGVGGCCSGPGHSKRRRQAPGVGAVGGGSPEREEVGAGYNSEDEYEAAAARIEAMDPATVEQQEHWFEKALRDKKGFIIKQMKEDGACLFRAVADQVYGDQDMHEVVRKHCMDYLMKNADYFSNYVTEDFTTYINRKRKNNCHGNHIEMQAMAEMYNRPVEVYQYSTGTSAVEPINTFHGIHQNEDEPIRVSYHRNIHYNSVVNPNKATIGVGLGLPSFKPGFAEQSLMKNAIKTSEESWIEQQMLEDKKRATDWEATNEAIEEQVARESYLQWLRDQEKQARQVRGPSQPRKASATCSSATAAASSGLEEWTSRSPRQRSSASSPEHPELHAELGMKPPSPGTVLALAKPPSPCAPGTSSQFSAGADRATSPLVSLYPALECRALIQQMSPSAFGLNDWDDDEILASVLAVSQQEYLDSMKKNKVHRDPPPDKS
Outline: as §1

SMILES: O=C(CCl)NCc1cccc(N2CCCC2=O)c1
- log2 ratio of Biotin-Ahx-Ub-VS probe labelling [1]: -0.0431
- log2 ratio of Biotin-Ahx-Ub-VS probe labelling [2]: -0.37
- log2 ratio of Biotin-Ahx-Ub-VS probe labelling [3]: -3.09 (active)
- log2 ratio of Biotin-Ahx-Ub-VS probe labelling [4]: 0.179
- log2 ratio of Biotin-Ahx-Ub-VS probe labelling [5]: 0.112
- log2 ratio of Biotin-Ahx-Ub-VS probe labelling [6]: -0.0389
- log2 ratio of Biotin-Ahx-Ub-VS probe labelling [7]: 0.122
- log2 ratio of Biotin-Ahx-Ub-VS probe labelling [8]: -0.18
- log2 ratio of Biotin-Ahx-Ub-VS probe labelling [9]: -0.358
